According to PubChem BioAssay AID720697 (Broad Institute, 2013):
Potency and affinity values are given separately. Records with an inconclusive call do not appear. Entries that show only a call come without a potency. Active and inactive are the calls of the source.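 How the source made its calls: active means signal loss with fitted half-maximal concentration at or below twice the top valid tested dose in every test run; inconclusive means runs disagree, flat 30 to 70% signal loss, or poor fit; inactive means all runs flat, opposite direction, or potency beyond limit.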

Assay: HEK293T cytotoxicity, dose response, cytotoxicity control for miR-122 modulator project, cell-based, inhibitor set, cherry-pick, set 2 (AID 720697)
Details: HEK293T viability, CellTiter-Glo luminescence, 48 h; series mostly up to 26 µM
In the case of COCC(=O)N(C[C@H]1N[C@@H](CO)[C@@H]1c1ccc(C2=CCCC2)cc1)C(C)C, the outcome is reported as “inactive”.
With CN1C(=O)c2cc(NS(=O)(=O)c3cccc(F)c3)ccc2OC[C@@H]2O[C@@H](CC(=O)O)CC[C@@H]21 the outcome was “inactive”.
With CN1C(=O)c2cc(NC(=O)c3cccc(F)c3)ccc2OC[C@@H]2O[C@H](CC(=O)O)CC[C@@H]21 the outcome was “inactive”.
